Experimental data from PubChem BioAssay (Tox21).
Records with an inconclusive call do not appear. The source made the active and inactive calls. Unless noted, calls follow the shape of the dose curve; as a rule, active = well fitted curve in the direction sought with a large enough effect in the repeat runs; inconclusive = weak or mixed curves; inactive = no such curve, though single readings can be large; an effect the other way counts as inactive or inconclusive.

Columns and labels:
[1] = target: Retinoic acid receptor RXR-alpha (Homo sapiens) (UniProt P19793); assay: qHTS assay to identify small molecule agonists of the RXR signaling pathway (AID 1159527; calls by dose curve; also: nearly all actives have a fitted effect of over 35% in size)
Method in brief: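 Agonist mode; 9-cis retinoic acid positive control. HEK 293T UAS-bla reporter cells, 2% charcoal-stripped FBS, 16 hr compound exposure at 37 C/5% CO2. LiveBLAzer B/G FRET substrate 2 hr RT; ex 405, em 460/530 nm.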

[2] = qHTS assay to identify small molecule agonists of the RXR signaling pathway - cell viability counter screen (AID 1159529); also: series mostly up to about 77 µM; nearly all actives have a fitted effect of over 50% in size
Method in brief: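 Luminescence from CellTiter-Glo (30 min, RT) measured viability in the same wells as the beta-lactamase reporter readout. Cells: GeneBLAzer RXR-alpha HEK 293T, 2% charcoal-stripped FBS. Compound exposure 16 hr, 37 C.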

[3] = qHTS assay to identify small molecule antagonists of the estrogen related receptor (ERR) signaling pathway from Tox21 library - cell viability counter screen (AID 1224834); also: nearly all actives have a fitted effect of over 30% in size
Method in brief: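 Viability readout (CellTiter-Fluor fluorescence, 30 min at 37 C) multiplexed with the ERR assay; cells treated 17.5 h at 37 C with compounds delivered in DMSO.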

[4] = target: Luciferin 4-monooxygenase (Photinus pyralis) (UniProt P08659); assay: qHTS assay to identify small molecule inhibitors of firefly luciferase (AID 1224835); also: series mostly up to about 120 µM; nearly all actives have a fitted effect of over 25% in size
Method in brief: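 Biochemical qHTS: compounds run as interplate titrations against purified firefly enzyme, with D-luciferin and ATP each at its KM concentration. Light output recorded by CCD imaging.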

[5] = qHTS assay to identify small molecule agonists of the constitutive androstane receptor (CAR) signaling pathway - cell viability counter screen (AID 1224836); also: series mostly up to about 92 µM; nearly all actives have a fitted effect of over 45% in size
Method in brief: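 Viability read-out: CellTiter-Fluor fluorescence after 23 h compound exposure at 37 C/5% CO2 in double-stable HepG2-CYP2B6-hCAR cells, with PK11195 present at 0.75 uM final; compounds tested in 15-point titration.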

[6] = qHTS assay to identify small molecule antagonists of the constitutive androstane receptor (CAR) signaling pathway - cell viability counter screen (AID 1224837); also: series mostly up to about 92 µM; nearly all actives have a fitted effect of over 45% in size
Method in brief: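 Fluorescence from CellTiter-Fluor served as the viability signal. Human hepatoma HepG2 cells stably bearing hCAR and CYP2B6-2.2kb received compound plus CITCO (50 nM final) for 23 hr.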

[7] = target: Nuclear receptor subfamily 1 group I member 3 (Homo sapiens) (UniProt Q14994); assay: qHTS assay to identify small molecule antagonists of the constitutive androstane receptor (CAR) signaling pathway (AID 1224838);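 also: HepG2 cells stably expressing hCAR with CYP2B6 luciferase reporter stimulated by CITCO; nearly all actives have a fitted effect of over 40% in size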
Method in brief: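 Quantitative HTS in double-stable HepG2-CYP2B6-hCAR cells. After 4 h plating, cells get compound (15 concentrations) and CITCO at 50 nM final, incubate 24 h at 37 C, then ONE-Glo luminescence is read.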

[8] = target: Nuclear receptor subfamily 1 group I member 3 (Homo sapiens) (UniProt Q14994); assay: qHTS assay to identify small molecule agonists of the constitutive androstane receptor (CAR) signaling pathway (AID 1224839);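 also: HepG2 cells stably carrying human CAR and a CYP2B6 luciferase reporter; series mostly up to about 92 µM; nearly all actives have a fitted effect of over 15% in size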
Method in brief: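 Luminescence read-out (ONE-Glo, 30 min, room temperature) from double-stable HepG2-CYP2B6-hCAR cells exposed 24 h to 15-point compound series in presence of 0.75 uM PK11195 final.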

[9] = qHTS assay to identify small molecule antagonists of the estrogen related receptor signaling pathway with the pleiotropic PPARgamma coactivator (PGC) from Tox21 10K library - cell viability counter screen (AID 1224840; active = well fitted cell-killing curve with a large enough effect in the repeat runs, not every such curve was filed as active; also: nearly all actives have a fitted effect of over 40% in size)
Method in brief: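 Compounds in DMSO, alongside positive and negative controls, were pinned onto PGC/ERR cells (2,000 per well). Exposure lasted 17.5 hours at 37 C, followed by a 30-minute CellTiter-Fluor incubation and fluorescence reading.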

[10] = qHTS assay to identify small molecule antagonists of the retinoic acid receptor (RAR) signaling pathway (AID 1159552; also: nearly all actives have a fitted effect of over 50% in size)
Method in brief: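 Luminescence from a RARE luciferase reporter in C3RL4 cells served as read-out. Cells received compounds together with 1 uM final retinol and incubated 6 hr at 37 C before detection reagent was added for 30 min at room temperature.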

[11] = qHTS assay to identify small molecule agonists of the retinoic acid receptor (RAR) signaling pathway (AID 1159553)
Method in brief: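 Cell line C3RL4, RARE luciferase reporter. Treatment: compounds in DMSO, 6 hr, 37 C, 5% CO2, after overnight plating. Detection: luminescence, 30 min RT after reagent.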

[12] = qHTS assay to identify small molecule antagonists of the estrogen related receptor signaling pathway with the pleiotropic PPARgamma coactivator (PGC) from Tox21 10K library (AID 1224841; call rule not given here; also: series mostly up to about 92 µM; actives are mostly falling curves and most rising ones were filed inactive; nearly all actives have a fitted effect of over 50% in size)
Method in brief: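 Compound exposure ran 18 hours at 37 C in PGC/ERR cells (2,000/well) that had first rested 6 hours in a 37 C/5% CO2 incubator. Luciferase activity was then detected with One-Glo after a 30-minute room-temperature step.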

[13] = qHTS assay to identify small molecule agonists of the estrogen related receptor signaling pathway with the pleiotropic PPARgamma coactivator (PGC) from Tox21 10K library (AID 1224842); also: nearly all actives have a fitted effect of over 15% in size
Method in brief: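 PGC/ERR reporter cell line, 2,000 cells per well, incubated 6 h at 37 C before 23 nL compound in DMSO was added. After 18 h at 37 C, One-Glo luminescence read following 30 min at room temperature.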

Measured: Potency

Chain of Nuclear receptor subfamily 1 group I member 3 (Homo sapiens) (Q14994 whole entry, looked up): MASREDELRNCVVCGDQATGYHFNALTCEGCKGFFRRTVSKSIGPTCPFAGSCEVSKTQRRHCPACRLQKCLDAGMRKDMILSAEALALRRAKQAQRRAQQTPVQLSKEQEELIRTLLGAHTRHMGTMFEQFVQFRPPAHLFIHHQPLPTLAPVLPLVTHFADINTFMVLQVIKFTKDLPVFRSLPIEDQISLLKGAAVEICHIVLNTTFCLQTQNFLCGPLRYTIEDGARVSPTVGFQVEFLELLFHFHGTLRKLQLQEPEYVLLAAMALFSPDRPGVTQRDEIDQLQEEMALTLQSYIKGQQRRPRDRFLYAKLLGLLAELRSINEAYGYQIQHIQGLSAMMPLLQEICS
Chain of Luciferin 4-monooxygenase (Photinus pyralis) (P08659 whole entry, looked up): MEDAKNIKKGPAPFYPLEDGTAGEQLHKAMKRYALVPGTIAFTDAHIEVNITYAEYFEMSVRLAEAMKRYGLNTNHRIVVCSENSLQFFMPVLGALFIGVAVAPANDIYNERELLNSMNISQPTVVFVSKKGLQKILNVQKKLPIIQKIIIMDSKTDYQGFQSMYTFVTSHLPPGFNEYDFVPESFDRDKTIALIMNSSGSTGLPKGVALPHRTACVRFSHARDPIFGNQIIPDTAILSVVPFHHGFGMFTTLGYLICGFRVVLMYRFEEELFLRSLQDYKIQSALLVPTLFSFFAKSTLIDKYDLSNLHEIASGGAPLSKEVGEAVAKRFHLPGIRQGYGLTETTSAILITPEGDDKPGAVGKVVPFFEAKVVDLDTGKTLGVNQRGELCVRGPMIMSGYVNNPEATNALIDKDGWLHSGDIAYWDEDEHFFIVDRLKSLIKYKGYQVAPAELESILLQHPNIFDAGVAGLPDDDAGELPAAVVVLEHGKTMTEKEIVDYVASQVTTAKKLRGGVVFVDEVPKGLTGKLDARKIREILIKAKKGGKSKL
Chain of Retinoic acid receptor RXR-alpha (Homo sapiens) (P19793 whole entry, looked up): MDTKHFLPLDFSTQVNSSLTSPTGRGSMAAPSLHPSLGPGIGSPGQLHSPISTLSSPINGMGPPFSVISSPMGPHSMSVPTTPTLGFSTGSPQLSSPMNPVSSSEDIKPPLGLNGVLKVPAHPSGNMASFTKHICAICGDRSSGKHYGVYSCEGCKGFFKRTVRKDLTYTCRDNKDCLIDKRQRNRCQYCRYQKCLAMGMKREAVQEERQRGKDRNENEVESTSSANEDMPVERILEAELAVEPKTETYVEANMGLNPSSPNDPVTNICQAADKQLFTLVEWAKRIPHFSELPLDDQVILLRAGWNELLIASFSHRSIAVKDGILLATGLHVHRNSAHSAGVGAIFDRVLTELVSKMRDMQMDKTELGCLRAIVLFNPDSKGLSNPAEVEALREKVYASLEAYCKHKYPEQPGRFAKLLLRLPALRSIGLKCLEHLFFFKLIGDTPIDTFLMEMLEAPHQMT

Nc1ccc([As](=O)(O)O)cc1
not listed: [10] | [11] | [12] | [13]
inactive: all other assays above

CC(=O)C1CCOC1=O (stereo not given)
not listed: [7] | [8] | [12] | [13]
inactive: all other assays above

C[C@]12CC[C@H](O)CC1=CC[C@@H]1[C@@H]2CC[C@]2(C)C(=O)CC[C@@H]12
not listed: [1] | [12] | [13]
inactive: all other assays above

CCOP(=S)(OCC)Oc1cc(C)nc(C(C)C)n1
not listed: [10] | [11] | [12] | [13]
inactive: all other assays above

CNC(=O)O/N=C(\SC)C(=O)N(C)C
inactive: all assays above
